# Laboratory results reported in PubChem BioAssay (NCATS).
# Values joined by “and” are separate entries in the source; they are usually repeats but may differ in a detail not shown here. Equal values may be shown once. Results filed as inconclusive are left out. Active and inactive are the calls of the source. Unless noted, the call rests on the fitted dose curve.
# Assays:
# [1] = Primary qHTS for inhibitors of nuclear receptor binding SET domain protein 2 (NSD2) in an isogenic RCH-ACV NSD2 p.E1099K mutant (9B) (AID 1645876; active means well fitted curve in the direction sought with a large enough effect; an effect the other way counts as inactive or inconclusive; further: potency means the concentration at half of the fitted maximal effect; nearly all actives have a fitted effect of over 70% in size)
# [2] = Primary qHTS for inhibitors of nuclear receptor binding SET domain protein 2 (NSD2) in an RCH-ACV wild type WT cells (2C) (AID 1645877; active means well fitted curve in the direction sought with a large enough effect; an effect the other way counts as inactive or inconclusive; further: potency means the concentration at half of the fitted maximal effect; nearly all actives have a fitted effect of over 70% in size)
# [3] = Cytotoxicity counterscreen for inhibitors of SARS-CoV-2 cell entry (AID 1645845); further: nearly all actives have a fitted effect of over 50% in size
# Outline: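 HEK293-ACE2 cells (Expi293F stably expressing human ACE2) seeded overnight, then compound for 1 h plus 48 h at 37C. Viability as ATP content by luminescence; normalized to wells with cells and media-only wells.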
# [4] = Primary qHTS to identify inhibitors of SARS-CoV-2 cell entry (AID 1645846); details: activity change, negative = inhibition: at 57.1 µM (top of the series) unless noted; further: nearly all actives have a fitted effect of over 45% in size; further: potency means the concentration at half of the fitted maximal effect
# Outline: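 Data are normalized to wells receiving SARS-CoV-2-S pseudoparticles and those given bald particles. Entry signal was luciferase luminescence in stable hACE2 Expi293F cells, 48 hr post-infection, after 1 hr compound pretreatment.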
# [5] = VSVG counterscreen qHTS to identify inhibitors of SARS-CoV-2 cell entry (AID 1645847); further: potency means the concentration at half of the fitted maximal effect; nearly all actives have a fitted effect of over 65% in size
# Outline: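 Counterscreen using VSV-G (not spike) pseudotyped MLV particles on ACE2-expressing Expi293F cells after 1 h compound preincubation; infection ran 48 h at 37 °C. Data normalized to VSV-G PP and bald-PP wells.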
smiles,measurement,setting,value
C[C@]12C/C(=C/O)C(=O)C[C@@H]1CC[C@@H]1[C@@H]2CC[C@@]2(C)[C@H]1CC[C@]2(C)O,Potency,[1],13.3 µM (active)
same,Potency,[2],23.7 µM (active)
COc1cccc2c1C(=O)c1c(O)c3c(c(O)c1C2=O)C[C@@](O)(C(=O)CO)C[C@@H]3O[C@H]1C[C@H](N)[C@H](O)[C@H](C)O1,Potency,[3],inactive
same,"activity change, negative = inhibition",[4],-93.7%
same,Potency,[5],0.152 µM (active)
Cn1cnc([N+](=O)[O-])c1Sc1ncnc2nc[nH]c12,Potency,[4],inactive
same,"activity change, negative = inhibition",[4],-53.9%
Cc1c(OCC(F)(F)F)ccnc1CS(=O)c1nc2ccccc2[nH]1 (centres undefined),Potency,[4],inactive
CC[C@]1(O)C[C@@H]2CN(CCc3c([nH]c4ccccc34)[C@@](C(=O)OC)(c3cc4c(cc3OC)N(C)[C@H]3[C@@](O)(C(=O)OC)[C@H](OC(C)=O)[C@]5(CC)C=CCN6CC[C@]43[C@@H]65)C2)C1,Potency,[3],inactive
same,"activity change, negative = inhibition",[4],-82.9%
same,Potency,[5],0.0341 µM (active)
CC/C(=C(\c1ccccc1)c1ccc(OCCN(C)C)cc1)c1ccccc1,Potency,[3],inactive
same,Potency,[5],49.4 µM (active)
CNCCC(Oc1ccc(C(F)(F)F)cc1)c1ccccc1 (centres undefined),Potency,[3],inactive
same,Potency,[5],0.121 µM (active)
COC(=O)Nc1nc2ccc(C(=O)c3cccs3)cc2[nH]1,Potency,[3],inactive
same,"activity change, negative = inhibition",[4],-61.3%
same,Potency,[5],0.152 µM (active)
CCCCc1oc2ccc(NS(C)(=O)=O)cc2c1C(=O)c1ccc(OCCCN(CCCC)CCCC)cc1,Potency,[4],11.2 µM (active)
O=C1c2c(O)ccc(O)c2C(=O)c2c(NCCNCCO)ccc(NCCNCCO)c21,"activity change, negative = inhibition",[4],-94.5% and -97.6%
C=C(CC)C(=O)c1ccc(OCC(=O)O)c(Cl)c1Cl,Potency,[3],inactive
same,Potency,[4],17.8 µM (active)
same,Potency,[5],1.92 µM (active)
O=C1CCc2ccc(OCCCCN3CCN(c4cccc(Cl)c4Cl)CC3)cc2N1,Potency,[5],13.6 µM (active)
O=C1C(=O)c2ccccc2C(O)=C1C1CCC(c2ccc(Cl)cc2)CC1 (centres undefined),Potency,[5],9.61 µM (active)
CCCCNc1ccc(C(=O)OCCOCCOCCOCCOCCOCCOCCOCCOCCOC)cc1,Potency,[5],21.5 µM (active)
CN(Cc1cnc2nc(N)nc(N)c2n1)c1ccc(C(=O)N[C@@H](CCC(=O)O)C(=O)O)cc1,"activity change, negative = inhibition",[4],-94.2%
CC(C)C[C@H](NC(=O)[C@H](CCc1ccccc1)NC(=O)CN1CCOCC1)C(=O)N[C@@H](Cc1ccccc1)C(=O)N[C@@H](CC(C)C)C(=O)[C@@]1(C)CO1,"activity change, negative = inhibition",[4],-96% and -97.8%
CCN(CC)CCNC(=O)c1c(C)[nH]c(/C=C2\C(=O)Nc3ccc(F)cc32)c1C,Potency,[4],25.1 µM (active)
CC(CN(C)C)CN1c2ccccc2CCc2ccccc21 (centres undefined),Potency,[3],inactive
same,Potency,[5],1.92 µM (active)
Cc1nc(Nc2ncc(C(=O)Nc3c(C)cccc3Cl)s2)cc(N2CCN(CCO)CC2)n1,Potency,[3],inactive
same,Potency,[5],3.83 µM (active)
O=C(c1ccc(OCCN2CCCCC2)cc1)c1c(-c2ccc(O)cc2)sc2cc(O)ccc12,Potency,[4],31.6 µM (active)
CC(=O)[C@]1(O)Cc2c(O)c3c(c(O)c2[C@@H](O[C@H]2C[C@H](N)[C@H](O)[C@H](C)O2)C1)C(=O)c1ccccc1C3=O,Potency,[3],inactive
same,"activity change, negative = inhibition",[4],-91.2% and -93.3%
same,Potency,[5],0.0857 µM (active)
CC(C)C[C@H](NC(=O)[C@H](Cc1ccccc1)NC(=O)c1cnccn1)B(O)O,"activity change, negative = inhibition",[4],-95.1%
C[C@@H](NCCCc1cccc(C(F)(F)F)c1)c1cccc2ccccc12,Potency,[4],20 µM (active)
